Data as given in PubChem BioAssay AID652010 (The Scripps Research Institute Molecular Screening Center, 2013).
Among all 370,000 compounds or so, about 4,100 (1.1%) were called active. What follows is part of a selection rich in actives, with near analogues and random picks from the rest. Values without a mark were called inactive.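 Rule for the calls: active = inhibition above the mean over all tested compounds plus 3 SD (cut at about 3.6% in these data); inactive = the rest.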

Assay: DAX1 (NR0B1) inhibitors on StAR promoter, primary screen, cell-based, luminescence, SF-1 (NR5A1), full-length DAX-1 (AID 652010);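 note: 0% = DAX-1 cells with DMSO and 100% = cells lacking DAX-1 with DMSO; higher inhibition means more luminescence from relief of DAX-1 repression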
Details: HEK293T StAR-luciferase reporter, SF-1/DAX-1 repression relief; at 6.8 µM; active compounds read high
In the case of `CCOc1ccc(N(CC(=O)Nc2c(C)n(C)n(-c3ccccc3)c2=O)S(=O)(=O)c2ccc(Cl)s2)cc1`, the inhibition is reported as -1.26%.
Work on `CC(NC(=O)COC(=O)CCC(=O)c1ccc(Cl)cc1)c1ccccc1` (configuration not stated) yielded an inhibition of -0.89%.
With `CC(C)c1ccc(C=NNc2ccc([N+](=O)[O-])cn2)cc1` the inhibition was 4.69% (active).
For `Cc1nn(-c2ccc([N+](=O)[O-])cc2)c(N)c1-c1ccccc1`, the inhibition was 4.84% (active).
With `CC(Oc1ccccc1[N+](=O)[O-])C(=O)N/N=C/c1ccoc1` (configuration not stated) the inhibition was 6.45% (active).
In the case of `CC(OC(=O)Cc1ccc(F)cc1)C(=O)N1CCc2ccccc21` (configuration not stated), the inhibition is reported as 0.95%.
`C=CC1=CCN(S(=O)(=O)C(C)(C)C)[C@@H]1CCO` showed an inhibition of -0.3%.
Compound `CC(c1c[nH]c2ccccc12)c1c(-c2ccccc2)n(C)c2ccccc12` (configuration not stated) has an inhibition of -0.37%.
In the case of `COC(=O)[C@]12C[C@H](CC(=O)N3CCOCC3)C(=O)N(Cc3ccc(Cl)cc3Cl)C1=C[C@H](C(C)C)O[C@@H]2C1CC1`, the inhibition is reported as -0.52%.
For `CCOC(=O)[C@@]12CN(C(=O)OC(C)(C)C)CC=C1N(Cc1ccc(OC)cc1)C(=O)[C@H]2CC(=O)NCc1ccc(OC)c(OC)c1`, the inhibition was -0.16%.
With `CCc1ccc2oc(-c3ccc(N)cc3)nc2c1` the inhibition was 5.85% (active).
`O=S(=O)(NCC1CCCO1)c1ccc2ccccc2c1` (configuration not stated) gave an inhibition of -0.46%.
In the case of `CC[C@]1(O)CC2CN(CCc3c([nH]c4ccccc34)[C@@](C(=O)OC)(c3cc4c(cc3OC)N(C=O)[C@H]3[C@@](O)(C(=O)OC)[C@H](OC(C)=O)[C@]5(CC)C=CCN6CC[C@]43[C@@H]65)C2)C1` (some centres not stated), the inhibition is reported as 12.9% (active).
`Cc1ccc(NC(=O)Cc2cccc(F)c2)c(S(=O)(=O)N2CCOCC2)c1` gave an inhibition of -1.09%.
Work on `CN1CCCc2nc(-c3ccccc3)ccc21` yielded an inhibition of 1.43%.
With `COc1ccc(C(=NN)c2ccc(OC)cc2)cc1` the inhibition was 0.31%.
`CCCS(=O)(=O)N1CCC(C(=O)NCCc2ccc(OC)c(OC)c2)CC1` showed an inhibition of 0.15%.
With `Cc1nc(N2CCCCC2)sc1C=O` the inhibition was 0.27%.
In the case of `COc1ccc(C(=O)NC2CC(C)(C)Cc3c2cnn3-c2ccccc2)c(OC)c1` (configuration not stated), the inhibition is reported as -3.2%.
Compound `O=C1CSC2=NCN(c3ccccc3)CN12` has an inhibition of -0.05%.
Work on `O=C(N[C@H](Cc1ccccc1)C(=O)N1CCCN(Cc2cccs2)CC1)[C@H]1O[C@@H](n2ccc(=O)[nH]c2=O)[C@H](O)[C@@H]1O` yielded an inhibition of 1.64%.
In the case of `CC[C@]12c3[nH]c4cc(CCC(=O)N(C)C)ccc4c3CCN1C(=O)[C@@H](CC(=O)NCCCN(C)C)C[C@@H]2C(=O)N1CCN(C(=O)c2ccco2)CC1`, the inhibition is reported as 3.91% (active).
`CN1C(=O)C2CC(O)C(SC3CC4C(=O)N(C)C(=O)C4CC3O)CC2C1=O` (configuration not stated) showed an inhibition of 0.64%.
`Cc1ccc(C(=O)Nc2ccc3c(c2)OCCO3)cc1S(=O)(=O)N1CCOCC1` gave an inhibition of 1.01%.
Work on `CN(C)c1ccc(NC(=O)CSc2n[nH]c(-c3ccco3)n2)cc1` yielded an inhibition of -1.06%.
Work on `Cc1ccc(-n2c(SCC(=O)Nc3ccc(S(=O)(=O)Nc4nccs4)cc3)nnc2-c2cccnc2)cc1` yielded an inhibition of 0.65%.
In the case of `COc1ccc(C(=O)OCCN2CCN(C3CN(Cc4cn(Cc5ccccc5F)nn4)S(=O)(=O)C3)CC2)cc1OC` (configuration not stated), the inhibition is reported as -2.65%.
In the case of `O=C(CSc1nnc(CNC(=O)c2ccc(F)cc2)o1)Nc1ccc2c(c1)OCO2`, the inhibition is reported as -1.07%.
`CCCCNc1cccc2c1S(=O)(=O)N[C@@H](C)CO2` gave an inhibition of -0.56%.
With `COc1ccc(S[C@]2(C(=O)N(C)C)CC(=O)N(c3ccc(OC)cc3)[C@@H]2c2ccc(OC)cc2)cc1` the inhibition was -0.46%.
Compound `COc1ccc(C(C)(O)c2nc(-c3cc(F)cc(F)c3)cs2)cc1` (configuration not stated) has an inhibition of -0.31%.
`C=CCN1C(C(=O)OC)CN(Cc2cn(Cc3ccccc3)nn2)CCS1(=O)=O` (configuration not stated) showed an inhibition of -0.18%.
In the case of `CCn1c2ccccc2c2cc(NC(=O)CSc3nnc(-c4ccccc4)n3-c3ccc(C)cc3)ccc21`, the inhibition is reported as -0.77%.
Compound `CCOc1ccccc1C(=O)N1CCC[C@@H]1C(=O)N1CCC[C@H]1C(=O)NCc1ccccc1` has an inhibition of 0.55%.
`CN1CCN(S(=O)(=O)c2ccc(NC(=O)C3CCCO3)cc2)CC1` (configuration not stated) gave an inhibition of -0.58%.
Compound `Cc1ccc(C(=O)NN(CCC#N)C2=NS(=O)(=O)c3ccccc32)cc1` has an inhibition of 0.06%.
In the case of `O=[N+]([O-])c1ccc2nc(-c3ccccn3)[nH]c2c1`, the inhibition is reported as 3.65% (active).
In the case of `COC(=O)c1cccc(Cn2ccc3ccc(-c4ccc5ccn(C(=O)c6ccccc6C)c5c4)cc32)c1`, the inhibition is reported as -1.7%.
With `Cc1ccc(-n2c(COc3ccccc3)nnc2SCC(=O)Nc2ccc3c(c2)OCCO3)cc1` the inhibition was -2.9%.
Compound `Cc1ccsc1C(=O)NC1CCCCC1C` (configuration not stated) has an inhibition of -0.66%.
In the case of `CN(C)S(=O)(=O)c1ccc(C(=O)NCC2(N3CCOCC3)CCCCC2)cc1`, the inhibition is reported as 3.47%.
`Cc1ccccc1C(=O)N[C@H](C(=O)N1CCC[C@H]1C(=O)NCc1ccccc1)C(C)C` showed an inhibition of 0.49%.
Compound `O=c1[nH]c(-c2ccccc2)cn1C1CCN(Cc2ccc(-c3nc4ccc(F)cc4nc3-c3ccccc3)cc2)CC1` has an inhibition of -0.54%.
For `Cc1cccc(-n2c(O)c(C=Nc3ccccc3N)c(=O)[nH]c2=O)c1`, the inhibition was 3.64% (active).
Work on `O=C(Nc1cccc(Cl)c1Cl)c1ccccc1NC(=O)C1CC=CCC1C(=O)O` (configuration not stated) yielded an inhibition of 1.73%.
For `CC(C)CC(=O)N/C(N)=N/c1nc2ccccc2s1`, the inhibition was 4.37% (active).
For `COc1ccccc1CCNC(=O)C1CCN(c2nc(C)cc(C)n2)CC1`, the inhibition was -0.06%.
For `CSc1ccccc1NC(=O)c1cc(C2CC2)on1`, the inhibition was 3.85% (active).
`Cc1cc(NS(=O)(=O)c2ccc(NC(=O)CSc3nnc(-c4ccc(C(C)(C)C)cc4)n3Cc3ccco3)cc2)nc(C)n1` gave an inhibition of 0.36%.
Work on `Cc1nnc(SC(C)C(=O)Nc2ccc(S(=O)(=O)NC3CCCCC3)cc2)s1` (configuration not stated) yielded an inhibition of 0.57%.
In the case of `COc1ccc(CCC(=O)OCC(=O)Nc2ccc(C)c(S(=O)(=O)N(C)C)c2)cc1`, the inhibition is reported as 1.11%.
Work on `CC(C)CSc1nnc(-c2cccnc2)n1Cc1ccccc1` yielded an inhibition of -1.22%.
